Out of some 200,000 compounds screened, about 520 (0.26%) were called active. Many of the other results were omitted from the sample, so actives are more common in it than they were. Unmarked numbers belong to inactive results. No stated cut-off is given here; in the data, active means activation above about 23%; inactive means the rest.

Results on five molecules are retold here after PubChem BioAssay AID731 (The Scripps Research Institute Molecular Screening Center, 2007).

The assay deals with Peroxisome proliferator-activated receptor gamma (Homo sapiens) (UniProt P37231). Kind of assay: PPARgamma agonists recruiting SRC-3 coactivator, primary screen, biochemical (AID 731).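 Further: 0% = DMSO and 100% = reference agonist.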 To be noted: biochemical PPARgamma/SRC-3 coactivator recruitment assay; at 8 µM; active compounds read high.
Chain of Peroxisome proliferator-activated receptor gamma (Homo sapiens) (P37231 whole entry, looked up): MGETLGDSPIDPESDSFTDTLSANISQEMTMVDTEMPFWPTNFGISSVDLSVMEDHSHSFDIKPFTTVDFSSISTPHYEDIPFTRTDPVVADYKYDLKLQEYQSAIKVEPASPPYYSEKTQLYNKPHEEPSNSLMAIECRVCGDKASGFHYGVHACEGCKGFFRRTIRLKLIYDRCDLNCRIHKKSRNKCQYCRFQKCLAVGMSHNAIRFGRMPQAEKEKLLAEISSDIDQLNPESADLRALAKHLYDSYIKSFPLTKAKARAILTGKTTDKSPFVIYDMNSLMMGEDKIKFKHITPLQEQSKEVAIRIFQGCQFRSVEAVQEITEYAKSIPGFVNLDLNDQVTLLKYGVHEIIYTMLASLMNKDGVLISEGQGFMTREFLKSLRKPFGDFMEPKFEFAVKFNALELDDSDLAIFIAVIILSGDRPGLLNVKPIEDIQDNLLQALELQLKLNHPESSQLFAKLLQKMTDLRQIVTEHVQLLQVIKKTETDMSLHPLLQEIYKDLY
With `CSC1=NP(=S)(SC)N(C)c2nc3n(c21)CCC3` (stereo not given), the activation is 102% (active).

Consider `CCN(CC)c1ccc([N+](=O)[O-])c2cccnc12`, for which the activation is 4.74%. In the case of `CCCCCCN=C(CC)c1c(O)n(CCCC)c(=O)[nH]c1=O`, the activation was -4.72%. Take `CCNc1nc2[nH]c(=O)c3c(c2s1)OC(N)=C(C#N)C3c1cccs1` (stereo not given): the activation is -2.75%. Then `CC[N+](CC)(CC)CCCCCCCCCC[N+](CC)(CC)CC`, with -1.93%.
